The values that follow come from publication PMC5540273 (PLoS ONE, 2017).

Holding throughout (details): concentration: 1 μM, replicates: in singlicate; n = 1
The subject of assay [1] is RPS6KA5(Kin.Dom.2-C-terminal).
Assay [2] relates to T1, RSK1(Kin.Dom.1-N-terminal).
T1 construct: gene RPS6KA1

In assay [3] the test system is T2, RSK1(Kin.Dom.2-C-terminal).
T2 construct: gene RPS6KA1

The subject of assay [4] is T3, RSK2(Kin.Dom.1-N-terminal).
T3 construct: gene RPS6KA3

Assay [5] has as its system T4, RSK2(Kin.Dom.2-C-terminal).
T4 construct: gene RPS6KA3

Assay [6] concerns T5, RSK3(Kin.Dom.1-N-terminal).
T5 construct: gene RPS6KA2

The subject of assay [7] is T6, RSK3(Kin.Dom.2-C-terminal).
T6 construct: gene RPS6KA2

In assay [8] the test system is T7, RSK4(Kin.Dom.1-N-terminal).
T7 construct: gene RPS6KA6

In assay [9] the test system is T8, RSK4(Kin.Dom.2-C-terminal).
T8 construct: gene RPS6KA6

The subject of assay [10] is S6K1.
Assay [11] relates to SBK1.
The test system of assay [12] is SGK2.
For assay [13], the system named is SGK3.
For assay [14], the system named is SGK.
The subject of assay [15] is SIK2.
Assay [16] concerns SIK.
Assay [17] has as its system SLK.
Assay [18] deals with T9, SNARK.
T9 construct: gene NUAK2

The subject of assay [19] is SNRK.
For assay [20], the system named is SRC.
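Also: KINOMEscan kinase panel screen.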

For the molecule `COC(=O)c1c(-c2ccccc2)c2cc(Cl)ccc2c(=O)n1Cc1ccc(S(C)(=O)=O)cc1`, the “%Inh” value is on record as 0% in assay [1]; 5% in assay [2]; 11% in [3]; 5% in assay [4]; 15% in assay [5]; 9% in assay [6]. The “%Inh” value in [7] came to 6%; in assay [8], 0%; in assay [9], 8%; in assay [10], 0%; in [11] it was 0%; in [12], 0%. Besides, the “%Inh” value in assay [13] turned out to be 9%; in assay [14] it was 0%; in assay [15], 9%; in assay [16], 2%; in [17], 19%; in assay [18], 18%. For the same molecule, the “%Inh” value in assay [19] is listed as 0%; in [20] it was 23%.
For the molecule `O=C(c1ccc(-c2cc(-c3c[nH]nc3-c3ccccn3)ccn2)cc1)N1CCCC1` [GW792479], the “%Inh” value in assay [1] turned out to be 11%; in assay [2] it was 4%; in assay [3], 0%; in assay [4] it was 14%; in [5], 39%; in [6] it was 0%. In addition, the “%Inh” value is reported as 12% in assay [7]; 0% in assay [8]; 19% in [9]; 7% in [10]; 0% in [11]; 8% in [12]. Further, the “%Inh” value is recorded as 0% in assay [13]; 0% in assay [14]; 12% in [15]; 19% in [16]; 3% in [17]; 0% in assay [18]. Besides, the entries for the “%Inh” value in [19] and in [20] were 0% and 17%, respectively.
With `Nc1nc(-c2ccccn2)c(-c2ccnc3ccccc23)s1` [GW548057], the “%Inh” value in [1] is 33%; in assay [2], 5%; in [3] it was 39%; in [4], 0%; in [5] it was 9%; in assay [6] it was 0%. Besides, the “%Inh” value was determined as 1% in assay [7]; 0% in assay [8]; 76% in assay [9]; 0% in assay [10]; 0% in [11]; 0% in [12]. The “%Inh” value is listed as 6% in assay [13]; 0% in [14]; 0% in [15]; 0% in assay [16]; 7% in assay [17]; 0% in [18]. The “%Inh” value in [19] was determined as 0%; in assay [20], 12%.
As for `Clc1ccc(-c2cc(-c3c[nH]nc3-c3ccccn3)ccn2)cc1` [GW681251], the “%Inh” value is given as 0% in assay [1]; 6% in assay [2]; 13% in [3]; 0% in [4]; 21% in assay [5]; 0% in assay [6]. The “%Inh” value in assay [7] was determined as 0%; in assay [8] it was 0%; in assay [9] it was 44%; in assay [10] it was 0%; in assay [11], 4%; in assay [12] it was 0%. Moreover, the “%Inh” value in assay [13] is 6%; in assay [14], 0%; in assay [15], 0%; in [16] it was 0%; in [17], 10%; in assay [18], 0%. Besides, the “%Inh” value in assay [19] and in assay [20] was 0% each time.
Regarding `COc1ccc(NC(=O)Nc2ccc(C)c(-c3ccc(C(=O)Nc4ccncc4)cc3)c2)cc1` [GSK1398475], the “%Inh” value is 0% in [1]; 16% in [2]; 3% in [3]; 0% in assay [4]; 0% in assay [5]; 0% in assay [6]. The “%Inh” value in assay [7] was 0%; in [8], 0%; in assay [9], 22%; in assay [10], 0%; in [11], 0%; in [12], 0%. Further, the “%Inh” value in assay [13] was found to be 10%; in assay [14] it was 0%; in assay [15], 0%; in assay [16], 7%; in assay [17], 0%; in assay [18], 0%. Further, the “%Inh” value in assay [19] and in [20] was 0% throughout.
`COc1cc2ncnc(Nc3ccc(OCc4ccccc4Br)c(Cl)c3)c2cc1OC.Cl` [GI261590]: the “%Inh” value is recorded as 0% in assay [1]; 32% in assay [2]; 0% in assay [3]; 0% in assay [4]; 3% in assay [5]; 100% in [6]. The “%Inh” value in assay [7] worked out at 0%; in assay [8], 0%; in assay [9] it was 0%; in assay [10], 11%; in assay [11], 7%; in assay [12], 11%. The “%Inh” value in assay [13] came to 0%; in assay [14], 4%; in assay [15], 12%; in assay [16], 0%; in assay [17] it was 86%; in [18], 0%. Besides, the “%Inh” value in assay [19] and in assay [20] was 0% each time.
In the case of `FC(F)(F)c1ccc(-c2nn3ncccc3c2-c2ccnc(Nc3cccc(C(F)(F)F)c3)n2)cc1` [GW828205], the “%Inh” value in assay [1] came out at 3%; in assay [2] it was 12%; in assay [3] it was 0%; in [4], 0%; in assay [5], 6%; in assay [6] it was 0%. Moreover, the “%Inh” value is reported as 0% in assay [7]; 0% in assay [8]; 3% in assay [9]; 0% in assay [10]; 0% in [11]; 0% in [12]. Moreover, the “%Inh” value worked out at 18% in assay [13]; 0% in [14]; 0% in assay [15]; 47% in assay [16]; 21% in assay [17]; 0% in assay [18]. Also, the “%Inh” value in [19] and in assay [20] was 0% throughout.
Take `CCCc1ccc(S(=O)(=O)NC2CCN(c3ccnc(Nc4ccc(OC)cc4)n3)C2)cc1` (stereo not drawn) [GSK1379737]: the “%Inh” value in [1] turned out to be 7%; in assay [2], 0%; in assay [3] it was 0%; in assay [4], 2%; in assay [5] it was 13%; in assay [6] it was 0%. Besides, the “%Inh” value in assay [7] is 0%; in assay [8], 0%; in assay [9], 0%; in assay [10] it was 16%; in assay [11], 100%; in [12], 6%. The “%Inh” value is listed as 0% in assay [13]; 0% in assay [14]; 0% in assay [15]; 0% in assay [16]; 15% in assay [17]; 0% in assay [18]. Also, the “%Inh” value in assay [19] and in assay [20] was 0% throughout.
As to `Fc1ccc(Nc2nccc(-c3c(-c4ccc(Cl)cc4)nn4ncccc34)n2)cc1F` [GW829058], the “%Inh” value in [1] turned out to be 18%; in [2] it was 27%; in [3], 10%; in assay [4], 31%; in assay [5] it was 42%; in assay [6] it was 6%. Moreover, the “%Inh” value is given as 0% in assay [7]; 30% in assay [8]; 0% in assay [9]; 4% in assay [10]; 43% in assay [11]; 17% in assay [12]. Moreover, the “%Inh” value in [13] is 3%; in [14], 18%; in assay [15], 0%; in [16], 0%; in assay [17], 6%; in assay [18], 0%. For the same molecule, the “%Inh” value is 0% in [19] and 14% in [20].
As to `Nc1nc(-c2cccnc2)c(-c2ccnc3ccccc23)s1` [GW684083], the “%Inh” value in assay [1] is recorded as 0%; in assay [2], 11%; in [3] it was 22%; in assay [4], 3%; in assay [5] it was 27%; in assay [6] it was 8%. The “%Inh” value in assay [7] was found to be 0%; in [8], 0%; in assay [9], 79%; in assay [10], 18%; in assay [11], 17%; in assay [12], 9%. Also, the “%Inh” value in [13] is 0%; in assay [14] it was 45%; in [15], 0%; in assay [16] it was 4%; in [17] it was 18%; in assay [18] it was 0%. The “%Inh” value in [19] was determined as 0%; in assay [20] it was 2%.
Turning to `Cl.Cn1ccc(-c2cccc(Nc3ccnc4cc(-c5nccs5)ccc34)c2)n1` [GW525701], the “%Inh” value is listed as 39% in [1]; 0% in assay [2]; 0% in assay [3]; 8% in [4]; 21% in [5]; 2% in assay [6]. Further, the “%Inh” value in assay [7] is 13%; in assay [8] it was 0%; in [9], 7%; in assay [10], 0%; in assay [11], 0%; in [12], 0%. Also, the “%Inh” value in assay [13] is 14%; in [14], 0%; in assay [15], 0%; in assay [16], 0%; in assay [17], 42%; in [18] it was 0%. The “%Inh” value in assay [19] and in assay [20] was 0% each time.
As for `CNc1nccc(-c2c(-c3ccc(F)cc3)ncn2CCCN2CCOCC2)n1` [SB-222516], the “%Inh” value in assay [1] came out at 17%; in assay [2], 5%; in assay [3], 0%; in [4] it was 9%; in assay [5], 55%; in assay [6], 3%. Besides, the “%Inh” value came to 0% in assay [7]; 7% in [8]; 87% in [9]; 2% in [10]; 0% in assay [11]; 15% in [12]. Further, the “%Inh” value worked out at 44% in assay [13]; 10% in [14]; 0% in [15]; 12% in [16]; 5% in assay [17]; 24% in [18]. The “%Inh” value in assay [19] is listed as 18%; in assay [20] it was 0%.
On to `Cn1cc(-c2ccc3c(c2)CCN3C(=O)Cc2cccc(C(F)(F)F)c2)c2c(N)ncnc21` [GSK2606414], for which the “%Inh” value in assay [1] came to 0%; in assay [2], 0%; in assay [3], 2%; in assay [4] it was 18%; in [5], 0%; in assay [6], 0%. Besides, the “%Inh” value is 0% in [7]; 0% in assay [8]; 12% in [9]; 4% in assay [10]; 9% in assay [11]; 1% in [12]. Further, the “%Inh” value came to 21% in [13]; 19% in assay [14]; 0% in assay [15]; 0% in assay [16]; 14% in assay [17]; 14% in [18]. Besides, the figures for the “%Inh” value in assay [19] and in assay [20] were 1% and 5%, respectively.
Turning to `CN1CCC(n2cnc(-c3ccc(F)cc3)c2-c2ccnc(NC3CCNCC3)n2)CC1` [SB-229482], the “%Inh” value in [1] is 0%; in [2] it was 17%; in [3], 23%; in [4], 9%; in assay [5], 43%; in assay [6], 18%. Also, the “%Inh” value in assay [7] is 30%; in [8] it was 0%; in assay [9], 51%; in assay [10] it was 25%; in [11] it was 0%; in assay [12], 87%. The “%Inh” value in [13] is reported as 0%; in [14] it was 0%; in assay [15], 0%; in assay [16] it was 12%; in assay [17], 0%; in assay [18] it was 0%. Also, the “%Inh” value in assay [19] stood at 1%; in assay [20] it was 0%.
`COc1ccc(-c2oc3ncnc(N)c3c2-c2ccc(OC)cc2)cc1` [SB-589132]: the “%Inh” value in [1] stood at 0%; in assay [2], 29%; in assay [3], 30%; in [4], 9%; in assay [5], 30%; in assay [6], 5%. Moreover, the “%Inh” value is recorded as 0% in assay [7]; 0% in assay [8]; 69% in [9]; 16% in [10]; 0% in [11]; 5% in [12]. The “%Inh” value amounted to 0% in assay [13]; 9% in assay [14]; 2% in assay [15]; 1% in assay [16]; 20% in assay [17]; 0% in assay [18]. The “%Inh” value in assay [19] is reported as 0%; in [20], 40%.
